# ELG1 genotoxic – genotoxicity induction in ELG1-luciferase HEK293T cells. HEK293T ELG1-luciferase reporter, luminescence, 16 h. Potency, µM (titrated, usually from 46 µM), for the others: at the highest dose activity change, positive = activation, hits mostly activators. actives 1.3% (n = 330,000); note: % of control where 0% means no effect; nearly all actives have a fitted effect of over 60% in size
#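 HEK293T cells expressing luciferase-tagged ELG1 were exposed to compound or DMSO vehicle for 16 hr at 37 °C and 5% CO2. Luciferase activity was then measured with ONE-Glo after 30 min at room temperature.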
# SMN2 splice enh – enhancers of SMN2 splice variant expression; HEK293 SMN2-luciferase splicing reporter, luminescence, 30-36 h; Potency, µM (highest dose often 46.1 µM), inactives show top-dose activity change, positive = activation, hits mostly activators; actives 2.8% (n = 210,000); note: % of control where 0% means no effect; nearly all actives have a fitted effect of over 55% in size
#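 HEK293 cells carry an SMN2 minigene-luciferase reporter in which exon 7 inclusion puts luciferase in frame. Cells were seeded at 2000 cells/well, attached for 10-12 hours, then exposed to compounds for 30-36 hours at 37C before ONE-Glo luminescence.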
# Rab9 promoter act – activators of Rab9 promoter | Huh7 Rab9 promoter-luciferase reporter, luminescence, 24 h | Potency, µM (highest dose often 9.22 µM), for the others: top-dose activation, negative = inhibition, most hits filed as activators | actives 2.8% (n = 320,000) | AID 485297; note: % of control where 0% means no effect; nearly all actives have a fitted effect of over 60% in size
#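 Steps: seed 1500 Huh7 Rab9-luc cells per well, rest 2 h at 37 °C; add compound in DMSO; incubate 24 h; add luciferase reagent, 10 min ambient; read luminescence.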
# NPC1 promoter act – activates the NPC1 promoter; Potency, µM (series often up to 9.22 µM), inactives show at the highest dose activation, hits mostly activators; Huh7 NPC1 promoter luciferase reporter, 24 h; actives 2.4% (n = 320,000); note: % of control where 0% means no effect; nearly all actives have a fitted effect of over 60% in size
#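 Luciferase expression driven by the NPC1 promoter was measured in stably transfected Huh7 cells after a 24 h compound incubation, using a luciferase reagent and a luminescence read.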
# FLuc modulator – firefly luciferase modulation, counter-screen for miR-21 project; Potency, µM (doses to about 57.5 µM), for inactives: at the top dose activity change, negative = inhibition, most hits filed as inhibitors; actives 6.9% (n = 360,000); P08659; purified FLuc, Km substrates, luminescence inhibition;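 note: plate controls were vehicle for no effect and reference inhibitor for full effect; nearly all actives have a fitted effect of over 55% in size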
# Target sequence (P08659 whole entry, looked up): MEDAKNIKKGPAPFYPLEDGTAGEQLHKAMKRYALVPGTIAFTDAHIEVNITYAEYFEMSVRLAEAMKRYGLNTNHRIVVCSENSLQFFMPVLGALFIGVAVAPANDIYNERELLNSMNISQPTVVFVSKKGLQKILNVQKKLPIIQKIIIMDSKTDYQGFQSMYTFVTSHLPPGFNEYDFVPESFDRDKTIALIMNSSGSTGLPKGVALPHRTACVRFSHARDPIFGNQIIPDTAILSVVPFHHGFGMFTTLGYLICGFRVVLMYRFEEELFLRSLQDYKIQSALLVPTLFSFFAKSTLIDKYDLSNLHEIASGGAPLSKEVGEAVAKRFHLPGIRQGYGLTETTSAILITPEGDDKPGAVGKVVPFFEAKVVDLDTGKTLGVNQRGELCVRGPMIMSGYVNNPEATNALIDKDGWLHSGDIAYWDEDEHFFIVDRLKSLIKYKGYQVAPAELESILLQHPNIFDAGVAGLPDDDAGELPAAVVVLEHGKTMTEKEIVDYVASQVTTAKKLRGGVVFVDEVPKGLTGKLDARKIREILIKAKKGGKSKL
#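 Biochemical qHTS of compounds, final roughly 60 µM downward over six points, against 10 nM purified firefly luciferase using Km concentrations of substrates (10 uM D-luciferin, 10 uM ATP) in Tris acetate pH 7.5 buffer; luminescence output.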
# * = called active by the depositor; ? = inconclusive; . = no result given; [ ] = dose if it differs, or a comment. Shown are actives, neighbours in structure and some others; about 7.4% of the full set was active somewhere. Calls come from the whole dose curve; as a rule, active = well fitted curve in the direction sought with a large enough effect; inconclusive = small, poorly fitted or top-dose-only effect, or another doubt; inactive = no such curve, though single readings can be large; an effect the other way counts as inactive or inconclusive. Potency is the fitted concentration of half-maximal effect.
SMILES,ELG1 genotoxic,SMN2 splice enh,Rab9 promoter act,NPC1 promoter act,FLuc modulator
COc1ccc(-c2cc(C(=O)Nc3ccc(S(=O)(=O)Nc4onc(C)c4C)cc3)c3ccccc3n2)cc1OC,2%,.,9%,8%,13µM*
Cc1cc(C(=O)OCC(=O)c2ccc(Br)s2)no1,0%,-7%,0%,-10%,9.5µM*
COc1ccc(CCC(=O)Nc2ccc(S(=O)(=O)N3CCCC3)cc2)cc1OC,0%,.,1%,0%,1%
CN(C)c1ccc(/C=C(\C#N)c2ccccn2)cc1,?,.,0.4µM*,0.45µM*,0.24µM*
COC(=O)c1sc(NC(=O)c2ccco2)nc1C,16%,8%,22%,14%,?
COc1ccc(-c2nnc(-c3ccc(C)cc3)o2)cc1,?,.,?,1.6µM*,1.9µM*
Cc1noc(C)c1COc1ccc(C(=O)Nc2ccccc2)cc1,0%,-23%,-1%,7%,2%
Cc1[nH]c2ccc(C(=O)N3CCN(c4ccccn4)CC3)cc2c1C,1%,.,-6%,-1%,-3%
COc1nc(Nc2ccc(OC)c(Cl)c2)nc(OC)n1,20%,-3%,4%,9%,-15%
Cc1cc(C)nc(NC(=S)NC(=O)c2ccccc2)n1,3%,.,?,?,1%
O=C(N/N=C/c1ccc(OC(=O)c2ccco2)cc1)c1ccccn1,?,.,1.8µM*,2.8µM*,2.7µM*
COc1ccc(-c2noc(CSc3nnc(-c4ccccc4)n3C)n2)cc1,5%,-5%,3%,2%,21µM*
CNC(=S)SCCOc1ccc(C)cc1,0%,16%,4%,1%,15µM*
Cc1cc(N2CCCC2)ccc1/C=C1\NC(=S)N(C)C1=O,10%,.,3.2µM*,?,13µM*
CC(=O)c1cccc(NC(=O)c2cccc(NC(=O)c3ccco3)c2)c1,-3%,.,8%,-1%,-15%
Cc1nn(-c2ccccc2)c(Cl)c1/C=N/Nc1nnc(C)c(=O)[nH]1,-6%,.,-4%,-5%,-2%
N#Cc1c(NCCN)nc(NCc2ccccc2)c2c1CCN(Cc1ccccc1)C2,-24%,.,-2%,10%,-4%
CN(CC(=O)Nc1cc(Cl)cc(Cl)c1)Cc1cccs1,-4%,.,1%,-5%,-3%
Cc1ccc(N2C(=O)CSC23C(=O)Nc2ccccc23)cc1F (stereo not given),.,.,.,.,4%
CCn1nc(-c2ccccc2)c(-c2ccccc2)c(C(=O)Nc2ccc(NC(C)=O)cc2)c1=O,.,5%,.,.,-18%
Fc1ccccc1COc1ccc(C(=S)N2CCCC2)cc1,?,.,?,?,17µM*
Cc1cc2ccccn2c1C(=O)c1ccc([N+](=O)[O-])o1,-11%,-9%,-2%,-24%,-13%
Nc1n[nH]c(-c2ccccc2)n1,1%,-5%,-3%,3%,1%
O=C(c1cc2cc3ccc(Cl)cc3nc2o1)N1CCCCCC1,?,.,3.5µM*,2.5µM*,2.7µM*
Cc1ccc2nc(SCC(=O)c3ccccc3)nc(=O)n2c1,?,.,?,2.5µM*,11µM*
SMILES,ELG1 genotoxic,SMN2 splice enh,Rab9 promoter act,NPC1 promoter act,FLuc modulator
COc1ccc(C(CNC(=O)C2COc3ccccc3O2)N2CCCC2)cc1 (stereo not given),0%,.,-5%,-1%,9%
Cc1ccc(C(=O)OC(C)CN2CCN(C)CC2)cc1 (stereo not given),5%,.,17%,2%,-9%
O=C(/C=C/c1ccccc1)NNC1=NS(=O)(=O)c2ccccc21,2%,.,10%,-2%,24µM*
CC1Oc2ccccc2N(CC(=O)NCc2ccccc2)C1=O (stereo not given),?,.,4µM*,?,?
O=C(NNC(=O)c1ccc(O)cc1O)c1ccc(-c2ccccc2)cc1,-4%,.,-5%,-6%,19µM*
N[C@@H](Cc1ccc(O)cc1)C(=O)Nc1ccc2ccccc2c1,6%,.,16%,27%,?
COc1ccc(/C=C2\CC/C(=C\c3ccc(OC)cc3OC)C2=O)c(OC)c1,?,-27%,21%,14%,?
O=c1cc(C(F)(F)F)[nH]c2c(C(F)(F)F)cccc12,-8%,-100%,-3%,0%,2%
COc1ccccc1C(=O)NC(=S)N1CCCc2ccccc21,10%,-87%,8%,-17%,21µM*
CC(C)(C)C(=O)Nc1cccc(-c2nc3ccccc3c(=O)o2)c1,11%,-3%,?,?,15µM*
CC1=C(C(=O)Nc2cc(C)ccn2)C(c2ccc(C)cc2)C2=C(CCCC2=O)N1 (stereo not given),13%,10µM*,-7%,-2%,4%
Cc1ccc(-c2nc3cc(C(C)C)ccc3o2)cc1NC(=O)c1cccs1,.,-6%,.,.,1.9µM*
CC(=O)c1ccc(NC(=O)c2cc3ccccc3o2)cc1,2.6µM*,.,0.63µM*,1µM*,?
Cc1cc2ccccc2n1CCNC(=O)C1CCCC1,1%,-8%,1%,-3%,2%
COc1cc(/C=N/NC2=NCCCCC2)ccc1O,-4%,.,0%,-3%,-3%
Cc1cc(C)cc(NC(=O)Nc2ccc(N3CCCCC3)cc2)c1,?,.,4µM*,3.5µM*,2.7µM*
N#C/C(=C\c1ccc2c(c1)OCO2)C(N)=S,0%,.,1%,0%,-11%
Cc1cc(NC(=O)NC(=O)c2ccc(F)cc2F)n[nH]1,?,11µM*,0.56µM*,0.5µM*,7.6µM*
Cc1cc(C)c(NN=c2c(=O)c3ccccc3c2=O)c(C)c1,?,13µM*,1.8µM*,2.8µM*,0.95µM*
O=C(CSc1nc(NS(=O)(=O)c2ccccc2)cc(=O)[nH]1)Nc1ccc(Cl)cc1,-1%,.,-8%,-2%,-1%
C/C(=N/N=C1/NC(=O)CC(C(=O)O)S1)c1ccccc1 (stereo not given),0%,-13%,-1%,-3%,-4%
CN(C)c1ccc(CNc2ccccn2)cc1,?,.,?,?,13µM*
CCn1ccc2c(OCC(=O)Nc3ccc(C)c(Cl)c3)cccc2c1=O,.,.,.,.,-2%
CCCCc1nc2c(c3c1C[C@H](C)OC3)CN(S(=O)(=O)c1c(C)noc1C)CC2,.,4%[9.22 µM],.,.,.
CCOc1ccc(N2C(=O)c3cccnc3C2Nc2ccc(Cl)cc2)cc1 (stereo not given),0%,-14%,3%,0%,2%
CCc1ccc(Nc2n[n+](-c3ccccc3)c(-c3c(Cl)cccc3Cl)s2)cc1,2%,.,-10%,-1%,4%
COc1cccc(CCNC(=O)c2ccc(Cn3c(SCc4ccccc4)nc4cccnc43)cc2)c1,.,-17%,.,.,9.5µM*
CC(=O)c1c(COC(=O)c2ccc(C)cc2)nc2ccccc2[n+]1[O-],-2%,.,-1%,1%,2%

# High-throughput results as filed in PubChem BioAssay.
